Structures are written as SMILES. Hit rate of the full screen: of about 1,400 compounds, about 350 (25%) were called active. Roughly 2% stayed inconclusive and do not appear here. These entries were drawn from the full list. Measured potencies and affinities stand elsewhere. Values without a mark were called inactive. How the calls were made is not given here.

The test can be described thus: inhibitors of Clostridioides difficile proliferation – 4-point retest, confirmation (AID 1224921).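 Further: plate controls were DMSO wells for no effect and levofloxacin 16 µg/mL wells for full effect.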 As to conditions: Clostridioides difficile clinical isolate growth, OD600, 24 h, hits give low values; at 30 µM unless noted.
For the compound `CCCN(C)C[C@H]1OCCCC[C@H](C)Oc2ccc(NC(=O)Nc3cccc4ccccc34)cc2C(=O)N([C@@H](C)CO)C[C@H]1C`, the max activity was 13.8%.

With `C[C@@H]1CN([C@@H](C)CO)C(=O)c2ccccc2-c2ccccc2CO[C@H]1CN(C)C(=O)CCN(C)C`, the max activity is -7.53% [at 0.5 µM].

As to `CO[C@H]1O[C@H](CO)[C@@H](OC(=O)Nc2cccc(F)c2)[C@H](OC(=O)Nc2ccc3c(c2)OCO3)[C@H]1OC(=O)Nc1ccc2c(c1)OCO2`, the max activity is 8.7%.

For `C[C@H](CO)N1C[C@H](C)[C@@H](CN(C)CC2CCCCC2)Oc2ccc(NC(=O)Cc3cn(C)c4ccccc34)cc2CC1=O`, the max activity is 22.1% [at 1.95 µM].

As for `CCCNC(=O)Nc1ccc2c(c1)C(=O)N(C)C[C@H](OC)[C@H](C)CN(C)[C@@H](C)CO2`, the max activity was -3.68% [at 0.5 µM].

Consider `C[C@@H]1CN([C@H](C)CO)C(=O)c2c(c3ccccc3n2C)-c2ccccc2CO[C@@H]1CN(C)C(=O)N[C@H](C)c1ccccc1`, for which the max activity is 9.23% [at 35 µM].

For `CCCNC(=O)Nc1ccc2c(c1)C(=O)N(C)C[C@@H](OC)[C@@H](C)CN(CC1CCCC1)[C@@H](C)CO2`, the max activity was -4.03% [at 1.95 µM].

As for `O=C(C[C@@H]1CC[C@@H]2[C@H](COC[C@H](O)CN2CC2CCCCC2)O1)NCc1ccc(Cl)cc1`, the max activity is 22.4% [at 8 µM].

As to `CO[C@H]1CN(C)C(=O)c2ccc(NC(=O)c3ccc(F)cc3)cc2OC[C@H](C)N(C(=O)CN(C)C)C[C@H]1C`, the max activity is -10.1%.

With `O=C(C[C@H]1C[C@H]2c3cc(NC(=O)CC4CC4)ccc3O[C@H]2[C@@H](CO)O1)NCc1cccc(F)c1`, the max activity was -3.04% [at 1.95 µM].

With `Cc1ccc(-c2ccc3c(c2)O[C@H](CN(C)Cc2ccncc2)[C@H](C)CN([C@H](C)CO)S3(=O)=O)cc1`, the max activity was 34.8%.

On to `C[C@H](CO)N1C[C@H](C)[C@H](CN(C)Cc2cccc(C(=O)O)c2)OCc2ccccc2-c2c(n(C)c3ccccc23)C1=O`, for which the max activity is -7.45% [at 0.5 µM].

For the compound `CC1=CC2(CO)C(=O)[C@]3(CO3)[C@H]1[C@H]1[C@]2(C)C=C(CO)C(=O)[C@]12CO2`, the max activity is 15.6%.

Regarding `Cc1ccc(F)cc1S(=O)(=O)N[C@@H]1CCN(Cc2ccc(OC(C)C)cc2)C1`, the max activity was 34.7% [at 8 µM].

Take `C[C@@H]1CN([C@H](C)CO)C(=O)c2c(c3ccccc3n2C)-c2ccccc2CO[C@H]1CN(C)C(=O)c1ccncc1`: the max activity was 18.8%.

With `COc1ccccc1-c1ccc2c(c1)O[C@H](CN(C)C(=O)c1ccccc1)[C@H](C)CN([C@@H](C)CO)S2(=O)=O`, the max activity was 42.3%.

`C[C@H](CO)N1C[C@H](C)[C@@H](CN(C)S(=O)(=O)c2ccsc2)OCc2ccccc2-c2ccccc2C1=O`: the max activity is 26.8%.

For the compound `CO[C@@H]1CN(C)C(=O)c2ccc(NS(=O)(=O)CC(F)(F)F)cc2OC[C@@H](C)N(C(=O)NC(C)C)C[C@H]1C`, the max activity was 14.6%.

As to `Cc1noc(C)c1NC(=O)N(C)C[C@@H]1Oc2ccc(NC(=O)CCCCCC(=O)Nc3ccccc3N)cc2C(=O)N([C@@H](C)CO)C[C@@H]1C`, the max activity is -8.05% [at 1.8 µM].

In the case of `CO[C@H]1CN(C)C(=O)c2cc(NC(=O)NC3CCCCC3)ccc2OC[C@@H](C)N(CCc2ccccc2)C[C@H]1C`, the max activity is 25.3%.

As for `CC(C)CC#Cc1ccc2c(c1)O[C@H](CN(C)Cc1ccncc1)[C@@H](C)CN([C@H](C)CO)S2(=O)=O`, the max activity is 17.5%.

Regarding `C[C@@H]1CN([C@@H](C)CO)C(=O)c2cc(/C=C/c3ccccc3)cnc2O[C@H]1CN(C)C(=O)CN(C)C`, the max activity is 18%.

Consider `COCC#Cc1ccc2c(c1)O[C@@H](CN(C)Cc1ccncc1)[C@@H](C)CN([C@H](C)CO)S2(=O)=O`, for which the max activity is 17.6%.

For the compound `O=C(NCCc1ccccc1)[C@H]1[C@H](CO)[C@H]2Cn3c(cccc3=O)[C@@H]1N2C(=O)C1CC1`, the max activity was -7.04%.

As for `C[C@H](CO)N1C[C@H](C)[C@@H](CN(C)Cc2cccnc2)Oc2cc(C#CC3CC3)ccc2S1(=O)=O`, the max activity is 21.4%.

As for `CCCN1C[C@@H](C)[C@H](OC)CN(C)C(=O)c2cc(NC(=O)c3ccc4c(c3)OCO4)ccc2OC[C@H]1C`, the max activity is 14.6% [at 35 µM].

Regarding `C[C@@H]1CN([C@H](C)CO)C(=O)c2ccccc2-c2ccccc2CO[C@H]1CN(C)C(=O)CCN(C)C`, the max activity was -7.05% [at 0.5 µM].

For the compound `COc1ccc(CN(C)C[C@H]2Oc3ccc(NC(=O)Nc4ccc(C(F)(F)F)cc4)cc3C(=O)N([C@@H](C)CO)C[C@H]2C)cc1`, the max activity is -5.09% [at 0.5 µM].

For the compound `CO[C@@H]1CN(C)C(=O)c2ccc(NS(=O)(=O)c3ccccc3C)cc2OC[C@H](C)N(S(C)(=O)=O)C[C@H]1C`, the max activity was -9.59% [at 8 µM].

As for `CNC[C@@H]1Oc2cc(-c3cccnc3)ccc2S(=O)(=O)N([C@H](C)CO)C[C@H]1C`, the max activity was 14.8%.

In the case of `C[C@H]1CN([C@@H](C)CO)C(=O)c2ccccc2-c2ccccc2CO[C@H]1CN(C)S(=O)(=O)c1ccsc1`, the max activity was -19.4%.

Take `Cc1ccc(-c2ccc3c(c2)O[C@H](CN(C)Cc2cccnc2)[C@H](C)CN([C@H](C)CO)S3(=O)=O)cc1`: the max activity is 17.6%.

In the case of `CCCNC(=O)Nc1ccc2c(c1)C(=O)N(C)C[C@H](OC)[C@@H](C)CN(C)[C@@H](C)CO2`, the max activity was 4.84% [at 8 µM].

For the compound `COCCNC(=O)C[C@@H]1CC[C@H]2[C@@H](COc3ccc(NS(=O)(=O)c4ccc(Cl)cc4)cc3C(=O)N2C)O1`, the max activity is 14.3%.

On to `CC(C)Cc1ccc(CN2CC[C@@H](NS(=O)(=O)c3ccccc3)C2)cc1`, for which the max activity is -12% [at 0.5 µM].

In the case of `CCCNC(=O)Nc1ccc2c(c1)C(=O)N(C)C[C@H](OC)[C@@H](C)CN(C(C)=O)[C@H](C)CO2`, the max activity is -7.56% [at 1.95 µM].

As for `CO[C@H]1CN(C)C(=O)c2ccc(NS(=O)(=O)c3ccc(C)cc3)cc2OC[C@H](C)N(C(=O)NC(C)C)C[C@H]1C`, the max activity was -11.4% [at 1.95 µM].

Take `C/C=C/c1ccc2c(c1)O[C@H](CN(C)C(=O)c1ccc(F)cc1)[C@H](C)CN([C@@H](C)CO)S2(=O)=O`: the max activity is 18.5%.

For the compound `CO[C@H]1CN(C)C(=O)c2cc(NC(C)=O)ccc2OC[C@@H](C)N(Cc2nccs2)C[C@H]1C`, the max activity was -12.5% [at 8 µM].

Take `CO[C@@H]1CN(C)C(=O)c2cc(NC(C)=O)ccc2OC[C@H](C)N(CC2CCCCC2)C[C@@H]1C`: the max activity is 16.5%.

On to `CC(=O)N[C@H]1CC[C@@H](CCNC(=O)Nc2ccc(C(F)(F)F)cc2)O[C@H]1CO`, for which the max activity is 10.2% [at 7.5 µM].

For `CC(=O)N[C@@H]1CC[C@H](CCNC(=O)Nc2ccc(C(F)(F)F)cc2)O[C@@H]1CO`, the max activity is 16.8% [at 8 µM].

As to `C[C@H]1CN([C@@H](C)CO)S(=O)(=O)c2ccc(C3=CCCCC3)cc2O[C@H]1CN(C)C(=O)C1CCCCC1`, the max activity is 30.6%.

As for `C[C@@H]1CN([C@H](C)CO)C(=O)c2cc(Br)cnc2O[C@H]1CN(C)C(=O)c1ccccc1`, the max activity is -3.07% [at 8 µM].

In the case of `C[C@H]1CN([C@@H](C)CO)S(=O)(=O)c2ccc(C#CC3CCCCC3)cc2O[C@H]1CN(C)Cc1cccnc1`, the max activity was 35.6%.

For `CO[C@H]1CN(C)C(=O)c2cc(NC(=O)c3ccc(F)cc3)ccc2OC[C@@H](C)N(C(C)=O)C[C@H]1C`, the max activity was -8.16% [at 1.95 µM].

Take `C[C@H](C(=O)N(C)C[C@H]1OCc2ccccc2-c2ccccc2C(=O)N([C@@H](C)CO)C[C@H]1C)c1ccccc1`: the max activity was 18.3%.

For `C[C@@H]1CN([C@H](C)CO)C(=O)c2cc(NC(=O)Nc3cccc4ccccc34)ccc2O[C@@H](C)CCCCO[C@H]1CN(C)S(=O)(=O)c1ccc(F)cc1`, the max activity was 36.9%.

In the case of `C[C@@H]1CN([C@@H](C)CO)C(=O)Cc2cc(NC(=O)NC3CCCCC3)ccc2O[C@@H]1CN(C)S(=O)(=O)c1ccc(Cl)cc1`, the max activity is 20.4%.

With `C[C@@H]1CN([C@@H](C)CO)S(=O)(=O)c2ccc(C#CC3CC3)cc2O[C@H]1CN(C)Cc1cccnc1`, the max activity is 34.2%.

For the compound `CCCNC(=O)N1C[C@H](C)[C@@H](OC)CN(C)C(=O)c2cc(NC(C)=O)ccc2OC[C@@H]1C`, the max activity is -10.9% [at 1.95 µM].

Turning to `COc1ccc(NC(=O)N[C@@H]2C=C[C@H](CC(=O)NC3CCCCC3)O[C@@H]2CO)cc1`, the max activity was 13.1% [at 1.95 µM].

On to `CCC(=O)N(C)C[C@@H]1Oc2cc(C#CCC3CCCC3)ccc2S(=O)(=O)N([C@@H](C)CO)C[C@H]1C`, for which the max activity is 27.8%.

`O=C(C[C@H]1C=C[C@H](NC(=O)CCN2CCCCC2)[C@H](CO)O1)Nc1ccc(-c2ccccc2)cc1`: the max activity was 11.2%.

Consider `CCCC#Cc1ccc([C@@H]2[C@H](C#N)N(S(=O)(=O)c3cccc(F)c3)[C@H]2CO)cc1`, for which the max activity was 21.1%.

Regarding `COc1ccc(NC(=O)N(C)C[C@@H]2Oc3ncc(-c4cccnc4)cc3C(=O)N([C@@H](C)CO)C[C@@H]2C)cc1`, the max activity was -18.5% [at 8 µM].

For the compound `CC(C)CC#Cc1ccc2c(c1)O[C@@H](CN(C)C(=O)c1ccccc1F)[C@@H](C)CN([C@@H](C)CO)S2(=O)=O`, the max activity was 18%.

As for `O=C(C[C@H]1CC[C@H]2[C@@H](COC[C@@H](O)CN2Cc2cccc(Cl)c2)O1)NCC1CCCCC1`, the max activity was 11.9% [at 8 µM].

The values are drawn from PubChem BioAssay AID1224921 (Broad Institute, 2016).
